Structures can show the parent of a compound that is named as a salt.
Key:
Experiment in all cases: phenotypically active (imaging signature differs from DMSO and reproducible) at any of 0.3-9 uM (binary (1 = active, 0 = inactive)); higher = active
Details in all cases: treatment time: 24 h
A549-ACTB-RAB5A = tested on: A549-ACTB-RAB5A
Summary of the method: (§1)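 Four wells per concentration (0.3, 1, 3 or 9 µM) were treated for 24 h in each of fifteen gene-edited reporter lines from A549, HepG2 and WPMY1 cells, then imaged live. After normalising live-cell features to solvent control wells, deviation was defined as ≥3 of 4 wells lying past the 95th percentile of control Euclidean distances. Reproducibility was defined as a median replicate Pearson correlation above the 95th percentile of non-replicates. Both had to hold for phenotypic activity.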

A549-CANX-COX4 = tested on: A549-CANX-COX4
Summary of the method: as §1

A549-GM130-SQSTM1 = tested on: A549-GM130-SQSTM1
Summary of the method: as §1

A549-TP53BP1-CLTA = tested on: A549-TP53BP1-CLTA
Summary of the method: as §1

A549-TUBA1B-RELA = tested on: A549-TUBA1B-RELA
Summary of the method: as §1

HepG2-ACTB-RAB5A = tested on: HepG2-ACTB-RAB5A
Summary of the method: as §1

HepG2-CANX-COX4 = tested on: HepG2-CANX-COX4
Summary of the method: as §1

HepG2-GM130-SQSTM1 = tested on: HepG2-GM130-SQSTM1
Summary of the method: as §1

HepG2-TP53BP1-CLTA = tested on: HepG2-TP53BP1-CLTA
Summary of the method: as §1

HepG2-TUBA1B-RELA = tested on: HepG2-TUBA1B-RELA
Summary of the method: as §1

WPMY1-ACTB-RAB5A = tested on: WPMY1-ACTB-RAB5A
Summary of the method: as §1

WPMY1-CANX-COX4 = tested on: WPMY1-CANX-COX4
Summary of the method: as §1

WPMY1-GM130-SQSTM1 = tested on: WPMY1-GM130-SQSTM1
Summary of the method: as §1

WPMY1-TP53BP1-CLTA = tested on: WPMY1-TP53BP1-CLTA
Summary of the method: as §1

WPMY1-TUBA1B-RELA = tested on: WPMY1-TUBA1B-RELA
Summary of the method: as §1

Measured: phenotypically active

NC(=O)c1cccc(N)c1 [3-Aminobenzamide]
inactive: A549-ACTB-RAB5A 0 | A549-CANX-COX4 0 | A549-GM130-SQSTM1 0 | A549-TP53BP1-CLTA 0 | A549-TUBA1B-RELA 0 | HepG2-ACTB-RAB5A 0 | HepG2-CANX-COX4 0 | HepG2-GM130-SQSTM1 0 | HepG2-TP53BP1-CLTA 0 | HepG2-TUBA1B-RELA 0 | WPMY1-ACTB-RAB5A 0 | WPMY1-CANX-COX4 0 | WPMY1-GM130-SQSTM1 0 | WPMY1-TP53BP1-CLTA 0 | WPMY1-TUBA1B-RELA 0

COc1c2c(cc3oc(CO)cc(=O)c13)O[C@@H](C(C)(C)O)C2 [Cimifugin]
inactive: A549-ACTB-RAB5A 0 | A549-CANX-COX4 0 | A549-GM130-SQSTM1 0 | A549-TP53BP1-CLTA 0 | A549-TUBA1B-RELA 0 | HepG2-ACTB-RAB5A 0 | HepG2-CANX-COX4 0 | HepG2-GM130-SQSTM1 0 | HepG2-TP53BP1-CLTA 0 | HepG2-TUBA1B-RELA 0 | WPMY1-ACTB-RAB5A 0 | WPMY1-CANX-COX4 0 | WPMY1-GM130-SQSTM1 0 | WPMY1-TP53BP1-CLTA 0 | WPMY1-TUBA1B-RELA 0

NNCCc1ccccc1 [phenelzine]
inactive: A549-ACTB-RAB5A 0 | A549-CANX-COX4 0 | A549-GM130-SQSTM1 0 | A549-TP53BP1-CLTA 0 | A549-TUBA1B-RELA 0 | HepG2-ACTB-RAB5A 0 | HepG2-CANX-COX4 0 | HepG2-GM130-SQSTM1 0 | HepG2-TP53BP1-CLTA 0 | HepG2-TUBA1B-RELA 0 | WPMY1-ACTB-RAB5A 0 | WPMY1-CANX-COX4 0 | WPMY1-GM130-SQSTM1 0 | WPMY1-TP53BP1-CLTA 0 | WPMY1-TUBA1B-RELA 0

C[n+]1cccc(C(=O)O)c1 [Trigonelline hydrochloride]
inactive: A549-ACTB-RAB5A 0 | A549-CANX-COX4 0 | A549-GM130-SQSTM1 0 | A549-TP53BP1-CLTA 0 | A549-TUBA1B-RELA 0 | HepG2-ACTB-RAB5A 0 | HepG2-CANX-COX4 0 | HepG2-GM130-SQSTM1 0 | HepG2-TP53BP1-CLTA 0 | HepG2-TUBA1B-RELA 0 | WPMY1-ACTB-RAB5A 0 | WPMY1-CANX-COX4 0 | WPMY1-GM130-SQSTM1 0 | WPMY1-TP53BP1-CLTA 0 | WPMY1-TUBA1B-RELA 0

C[N+](C)(C)CC[N+]1(C)Cc2c(Cl)c(Cl)c(Cl)c(Cl)c2C1 [Chlorisondamine diiodide]
inactive: A549-ACTB-RAB5A 0 | A549-CANX-COX4 0 | A549-GM130-SQSTM1 0 | A549-TP53BP1-CLTA 0 | A549-TUBA1B-RELA 0 | HepG2-ACTB-RAB5A 0 | HepG2-CANX-COX4 0 | HepG2-GM130-SQSTM1 0 | HepG2-TP53BP1-CLTA 0 | HepG2-TUBA1B-RELA 0 | WPMY1-ACTB-RAB5A 0 | WPMY1-CANX-COX4 0 | WPMY1-GM130-SQSTM1 0 | WPMY1-TP53BP1-CLTA 0 | WPMY1-TUBA1B-RELA 0

O=C(NCCO)c1cc(C(=O)NCCO)cc(C(=O)NCCO)c1
inactive: A549-ACTB-RAB5A 0 | A549-CANX-COX4 0 | A549-GM130-SQSTM1 0 | A549-TP53BP1-CLTA 0 | A549-TUBA1B-RELA 0 | HepG2-ACTB-RAB5A 0 | HepG2-CANX-COX4 0 | HepG2-GM130-SQSTM1 0 | HepG2-TP53BP1-CLTA 0 | HepG2-TUBA1B-RELA 0 | WPMY1-ACTB-RAB5A 0 | WPMY1-CANX-COX4 0 | WPMY1-GM130-SQSTM1 0 | WPMY1-TP53BP1-CLTA 0 | WPMY1-TUBA1B-RELA 0

O=C(O)[C@H](Cc1c[nH]c2ccccc12)N1C(=O)c2ccccc2C1=O
inactive: A549-ACTB-RAB5A 0 | A549-CANX-COX4 0 | A549-GM130-SQSTM1 0 | A549-TP53BP1-CLTA 0 | A549-TUBA1B-RELA 0 | HepG2-ACTB-RAB5A 0 | HepG2-CANX-COX4 0 | HepG2-GM130-SQSTM1 0 | HepG2-TP53BP1-CLTA 0 | HepG2-TUBA1B-RELA 0 | WPMY1-ACTB-RAB5A 0 | WPMY1-CANX-COX4 0 | WPMY1-GM130-SQSTM1 0 | WPMY1-TP53BP1-CLTA 0 | WPMY1-TUBA1B-RELA 0

COc1ccc(C2(CNC(=O)c3ccc(NC(=O)c4ccco4)cc3)CCOCC2)cc1
inactive: A549-ACTB-RAB5A 0 | A549-CANX-COX4 0 | A549-GM130-SQSTM1 0 | A549-TP53BP1-CLTA 0 | A549-TUBA1B-RELA 0 | HepG2-ACTB-RAB5A 0 | HepG2-CANX-COX4 0 | HepG2-GM130-SQSTM1 0 | HepG2-TP53BP1-CLTA 0 | HepG2-TUBA1B-RELA 0 | WPMY1-ACTB-RAB5A 0 | WPMY1-CANX-COX4 0 | WPMY1-GM130-SQSTM1 0 | WPMY1-TP53BP1-CLTA 0 | WPMY1-TUBA1B-RELA 0

OCC(CO)N[C@H]1C[C@](O)(CO)[C@@H](O)[C@H](O)[C@H]1O [Voglibose]
inactive: A549-ACTB-RAB5A 0 | A549-CANX-COX4 0 | A549-GM130-SQSTM1 0 | A549-TP53BP1-CLTA 0 | A549-TUBA1B-RELA 0 | HepG2-ACTB-RAB5A 0 | HepG2-CANX-COX4 0 | HepG2-GM130-SQSTM1 0 | HepG2-TP53BP1-CLTA 0 | HepG2-TUBA1B-RELA 0 | WPMY1-ACTB-RAB5A 0 | WPMY1-CANX-COX4 0 | WPMY1-GM130-SQSTM1 0 | WPMY1-TP53BP1-CLTA 0 | WPMY1-TUBA1B-RELA 0

COC(=O)C1=C(C)NC(C)=C(C(=O)OC(C)C)C1c1cccc2nonc12 (stereo not given) [isradipine]
inactive: A549-ACTB-RAB5A 0 | A549-CANX-COX4 0 | A549-GM130-SQSTM1 0 | A549-TP53BP1-CLTA 0 | A549-TUBA1B-RELA 0 | HepG2-ACTB-RAB5A 0 | HepG2-CANX-COX4 0 | HepG2-GM130-SQSTM1 0 | HepG2-TP53BP1-CLTA 0 | HepG2-TUBA1B-RELA 0 | WPMY1-ACTB-RAB5A 0 | WPMY1-CANX-COX4 0 | WPMY1-GM130-SQSTM1 0 | WPMY1-TP53BP1-CLTA 0 | WPMY1-TUBA1B-RELA 0

CCCC(=O)Nc1ncnc2c1ncn2[C@@H]1O[C@@H]2COP(=O)(O)O[C@H]2[C@H]1OC(=O)CCC [Dibutyryl-cAMP, sodium salt]
inactive: A549-ACTB-RAB5A 0 | A549-CANX-COX4 0 | A549-GM130-SQSTM1 0 | A549-TP53BP1-CLTA 0 | A549-TUBA1B-RELA 0 | HepG2-ACTB-RAB5A 0 | HepG2-CANX-COX4 0 | HepG2-GM130-SQSTM1 0 | HepG2-TP53BP1-CLTA 0 | HepG2-TUBA1B-RELA 0 | WPMY1-ACTB-RAB5A 0 | WPMY1-CANX-COX4 0 | WPMY1-GM130-SQSTM1 0 | WPMY1-TP53BP1-CLTA 0 | WPMY1-TUBA1B-RELA 0

O=C1CCc2c(ccc3ccccc23)O1 [Splitomicin]
inactive: A549-ACTB-RAB5A 0 | A549-CANX-COX4 0 | A549-GM130-SQSTM1 0 | A549-TP53BP1-CLTA 0 | A549-TUBA1B-RELA 0 | HepG2-ACTB-RAB5A 0 | HepG2-CANX-COX4 0 | HepG2-GM130-SQSTM1 0 | HepG2-TP53BP1-CLTA 0 | HepG2-TUBA1B-RELA 0 | WPMY1-ACTB-RAB5A 0 | WPMY1-CANX-COX4 0 | WPMY1-GM130-SQSTM1 0 | WPMY1-TP53BP1-CLTA 0 | WPMY1-TUBA1B-RELA 0
